About 83,000 compounds went through this panel and 20% of them were active in at least one assay; those are over-represented in the sample as a whole.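 Each cell line was grown in a 96-well plate and treated with one concentration of compound for 48 hours. Values below 10 were considered active.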 A number with no mark means an inactive call. Activity calls are given as the source filed them.
Each compound was assayed on HL-60(TB) leukemia (assay: NCI-60 one-dose screen, 48 h (100 = growth as untreated, 0 = no growth, -100 = all killed)). Settings: 10 µM unless noted.

SMILES | growth
O=C(Nc1ccc(I)cc1F)c1cc(I)ccc1O | -25.2% (active)
CCCCCC(=O)OCc1ccc(Cl)c(Cl)c1 | 97.2%
Cc1ccc2c(n1)C(=O)C(Br)=C(CC(C)C)C2=O | 58.4%
C=C[Si](OC(C)=O)(OC(C)=O)OC(C)=O | 94.3%
COc1ccc(-n2c(-c3ccc(NC(=O)CCCl)cc3)nnc2-c2cc(OC)c(OC)c(OC)c2)cc1 | -12.6% (active)
CCOC(=O)C(=CCC(C)C)C(=O)OCC | 40.5%
Cc1ccc2oc3nc(C)c(C(=O)NCc4ccccc4)cc3c(=O)c2c1 | 73.4%
COc1ccc(C2Nc3ncnc(N)c3N=C3c4ccccc4C(=O)C32)cc1 (stereo not given) | 58.8%
FC(F)(F)c1[nH]ncc1-c1nc2c(N3CCCCC3)cc3[nH]ncc3c2c2c1CCCC2 | -1.46% (active)
[O-][n+]1c(Cl)cc(Cl)c2ccccc21 | 84.9%
O=C1CS/C(=N/c2nnc(-c3ccc(O)cc3)s2)N1 | 98.8%
c1ccc(Sc2ncccn2)nc1 | 100%
O=C1/C(=C/c2ccc([N+](=O)[O-])cc2)COc2ccc(O)c(O)c21 | -14.6% (active)
CCN(CCNc1ccc(C)c2sc3cc(Cl)ccc3c(=O)c12)CC(C)(C)O | 81.4%
Cc1nc2oc3ccccc3c(=O)c2cc1C(=O)NCc1ccccc1 | 69.5%
CC(=O)N1N=C(c2ccc(Nc3nc(Nc4ccc(F)cc4)nc(Nc4ccc(F)cc4)n3)cc2)CC1c1cccc([N+](=O)[O-])c1 (stereo not given) | 0% (active)
COc1cc2cc(Oc3ccc(NC(=O)Nc4ccc(F)c(C(F)(F)F)c4)cc3)c(C)nc2cc1OCCN1CCCCC1 | -24.5% (active)
CCCCCCOC(=O)CC1=C(C)/C(=C/c2[nH]c(-c3ccc[nH]3)cc2OC)N=C1C | -42.7% (active)
C#C[C@]1(O)CC[C@H]2[C@@H]3CC=C4c5nc(Nc6ccccn6)sc5CC[C@]4(C)[C@H]3CC[C@@]21C | 10.6%
C=C1C(=O)O[C@H]2[C@H]1CC/C(COC(=O)C(=O)c1cn(C)c3ccc(OC)cc13)=C\CC[C@@]1(C)O[C@@H]21 | -38.7% (active)

SMILES | growth
COC(=O)c1ccc2[nH]c(O)c(C(=Nc3ccc(N(C)C(=O)CN4CCN(C)CC4)cc3)c3ccc(CCO)cc3)c2c1 | 7.24% (active)
COc1cc(C(=O)c2c(-c3ccccc3)oc3c(OC)cccc23)cc(OC)c1O | 3.31% (active)
O=C1CCC23OC(c4ccccc4N12)C(O)C(O)C3O (stereo not given) | 97%
Cc1c(C(=O)OCCCCOC(=O)c2c(C)n(C)c3scc[n+]23)[n+]2ccsc2n1C | 87.1%
CCCCCCCCCCCCCC1=NCCN1CCO | 2.28% (active)
CNC(=O)c1cc(-n2ccc3cc(NC(=O)c4ccc(N5CCOCC5)c(C(F)(F)F)c4)ccc32)ccn1 | 66.3%
Cc1cc2c(cc1C)N(C(=O)CCl)CC(=O)N2 | 8.25% (active)
COc1ccc(-c2[nH]ncc2-c2cc(OC)c(OC)c(OC)c2)cc1 | -35.5% (active)
COc1ccc(-c2nnc(SCC(=O)Nc3ccc(/C(C)=N\O)cc3)n2-c2ccccc2)cc1OC | 77.3%
C[C@]12CC[C@@H]3c4ccc(O)c([N+](=O)[O-])c4CC[C@H]3[C@@H]1CC[C@@H]2NS(=O)(=O)c1ccc(C(F)(F)F)cc1 | -11.6% (active)
N#CN1CC[C@H](C(=O)Nc2ncc(-c3ccncc3)s2)C1 | -28.5% (active)
O=C(C(Br)Br)C(Br)C(Br)c1ccccc1 (stereo not given) | 88.8%
CC1=CC(=NC(=O)CBr)C=C/C1=N\S(=O)(=O)c1ccccc1 | 67.2%
CC[C@H](C)[C@@H](C(=O)OC)n1cc(CNC(=O)[C@@H](Cc2ccccc2)NC(=O)OCc2ccccc2)nn1 | 104%
CC1=C(O)C(=O)C(C(C#N)(C#N)C(C#N)C#N)C1 (stereo not given) | 91.7%
Nc1cc(N)c2nc(-c3ccccc3)c(NCCc3ccc(Cl)c(Cl)c3)nc2c1 | -10.5% (active)
COc1ccccc1/C=C/C(=O)c1ccccc1 | 51.8%
O=C1c2cccnc2C(=O)c2c1c(C(=O)OCCc1ccccn1)c1ccccn21 | -19.5% (active)
Clc1ccc2[nH]c3c(NCCCN4CCOCC4)ncnc3c2c1 | 36.3%
O=C(N/N=C\c1ccc(Cl)cc1Cl)c1ccncc1 | 87.6%
